From PubChem BioAssay (NCATS)
Results filed as inconclusive are left out. Entries that show only a call come without a potency. Calls of active or inactive are those of the source. The call rests on the fitted dose curve; tested in HEK293 reporter line.
Potency means the concentration at half of the fitted maximal effect.

Assay: qHTS for Inhibitors of the Functional Ribonucleoprotein Complex (vRNP) of Lassa (LASV) Arenavirus: LASV Primary Screen - GLuc reporter signal (AID 1347082); further: nearly all actives have a fitted effect of over 60% in size
Conditions: LASV minigenome vRNP, Gaussia luciferase reporter; series mostly up to 57.5 µM
In the case of C=C1C(=O)[C@@]23[C@H](O)C[C@@H]4C(C)(C)CC[C@H](O)[C@]4(C)[C@@H]2C[C@H](O)[C@@H]1[C@H]3O, the Potency is reported as 8.91 µM (active). In the case of COC(/C(C)=C/C=C/C(C)=C/c1coc(C)n1)C(C)C1CC(O)C2(C)OC2C=CC(C)C2CC(CC(=O)O2)CC2OC2C(=O)O1 (centres undefined), the Potency is reported as “inactive”. For O=C(/C=C/c1ccccc1)NCCc1ccccc1, the Potency was “inactive”. In the case of C[C@]12CC[C@H](O)C[C@H]1CC[C@@H]1C2CC[C@]2(C)[C@@H](C3=CC(=O)OC3)[C@@H](O)C[C@]12O (some centres undefined), the Potency is reported as 6.31 µM (active). With CC1=CC(C)CC(C)OC(=O)CC(c2ccc(O)cc2)NC(=O)C(Cc2c(Br)[nH]c3ccccc23)N(C)C(=O)C(C)NC(=O)C(C)C1 (centres undefined) the Potency was “inactive”. With CO[C@H]1O[C@@H]2O[C@@]3(C)CC[C@@H]4[C@@H](C)CC[C@@H]([C@H]1C)[C@@]24OO3 the Potency was “inactive”. For CN(C(Cc1ccc(OS(=O)(=O)c2cccc3cnccc23)cc1)C(=O)N1CCN(c2ccccc2)CC1)S(=O)(=O)c1cccc2cnccc12 (centres undefined), the Potency was 13.7 µM (active). With COc1cccc2c1C1COC3C4CC(C(=O)O)C(C(C2)N13)N4C (centres undefined) the Potency was “inactive”. In the case of COC(=O)C1C2CC3c4[nH]c5cc(OC)ccc5c4CCN3CC2CC(O)C1OC (centres undefined), the Potency is reported as “inactive”.
